These sequences were tested against PPIA (assay: pooled miR-30 sensor sort-seq; sequence = guide strand). Details: shRNA.
With TCATCTTCAAATTTCTCCCCAT the sensor-assay potency score (higher = more potent) was -0.0656. TACAGAAGGAATGATCTGGTGG gave a sensor-assay potency score (higher = more potent) of 0.317. TTCTGCTGTCTTTGGGACCTTG gave a sensor-assay potency score (higher = more potent) of -0.756.

Each sequence was assayed against PPIF in the same assay as above. Details: shRNA.
TTCAGCTCCAGCACCACGCGGC was tested, and the sensor-assay potency score (higher = more potent) was -0.501. TTAAACAGGTATTAGAGTCCTT was tested, and the sensor-assay potency score (higher = more potent) was -0.0918. TCTGTGATGACAATCTTCTTGG was tested, and the sensor-assay potency score (higher = more potent) was 0.0684. For TTTCACTTCTAGTCAATCTTGT, the sensor-assay potency score (higher = more potent) was 0.721. With TTCACTTCTAGTCAATCTTGTT the sensor-assay potency score (higher = more potent) was -0.0767. TGACCGAACACAACATGCTTGC showed a sensor-assay potency score (higher = more potent) of -0.464. TTCTATTTTCTTCACGACGTCC showed a sensor-assay potency score (higher = more potent) of -0.712. With TGTGATGACAATCTTCTTGGAT the sensor-assay potency score (higher = more potent) was 0.322. Sequence TAGGAAGACAATATTAAACAGG has a sensor-assay potency score (higher = more potent) of -0.559. Sequence TAAACAGGTATTAGAGTCCTTT has a sensor-assay potency score (higher = more potent) of -0.324. In the case of TATTTTCTTCACGACGTCCATG, the sensor-assay potency score (higher = more potent) is reported as -0.975. TAGCCATGGACAGGACACCTGG was tested, and the sensor-assay potency score (higher = more potent) was -1.46.

These sequences were tested against PPIL1 in the same assay as above. Details: shRNA.
For TTCTATGTCATCTAGAAGCTGG, the sensor-assay potency score (higher = more potent) was 0.291. TTACATGTCATTCTATGTCATC gave a sensor-assay potency score (higher = more potent) of -1.08. Work on TTAGCATTACATGTCATTCTAT yielded a sensor-assay potency score (higher = more potent) of -0.539. Work on TAGATGCACCACCTCGACCTGT yielded a sensor-assay potency score (higher = more potent) of -1.02. For TATGTCATCTAGAAGCTGGTTC, the sensor-assay potency score (higher = more potent) was 0.329. Sequence TTCTGTGGAATTTTGTGCCATT has a sensor-assay potency score (higher = more potent) of -0.861. TGTAGTAACCTCGACGAGCCAA was tested, and the sensor-assay potency score (higher = more potent) was -0.207. Work on TTCACGTCGTCCACAGGGCGGT yielded a sensor-assay potency score (higher = more potent) of -0.967. With TTGGATCATGAAGTCTTTGATA the sensor-assay potency score (higher = more potent) was -1.36. For TAAAATGTACTTCCATCTCTAA, the sensor-assay potency score (higher = more potent) was -0.493. TAGCATTACATGTCATTCTATG gave a sensor-assay potency score (higher = more potent) of -0.73. With TAGATAGATGCACCACCTCGAC the sensor-assay potency score (higher = more potent) was -1.34.

What follows are sequences tested against PPM1D in the same assay as above. Details: shRNA.
Sequence TTTCTTTAAACATTTAGCCCTA has a sensor-assay potency score (higher = more potent) of -0.501. For TAACAGAGTTCTTTCGCTGTGA, the sensor-assay potency score (higher = more potent) was 0.0976. TTCGATTCGTTCTCTTTCCTTG showed a sensor-assay potency score (higher = more potent) of 0.00604. Sequence TTGAGTAACGTCCTCCATGTAC has a sensor-assay potency score (higher = more potent) of -0.62. TTTAACAGAGTTCTTTCGCTGT gave a sensor-assay potency score (higher = more potent) of 0.0988. TATAATATACTTGTGCTTCTGA gave a sensor-assay potency score (higher = more potent) of 0.584. Work on TATACTTGTGCTTCTGAGGGTC yielded a sensor-assay potency score (higher = more potent) of 0.801. For TTGGACTCTTCTAATGTCCTTT, the sensor-assay potency score (higher = more potent) was -0.026. TTTTACAGCAACTTATACCCTA gave a sensor-assay potency score (higher = more potent) of 0.379. TTTACAGCAACTTATACCCTAA gave a sensor-assay potency score (higher = more potent) of -0.288. TTTTTTCTCCTCTTGGTCCTGG gave a sensor-assay potency score (higher = more potent) of 0.387. TTGAGGGTATGACTACACCTTG showed a sensor-assay potency score (higher = more potent) of -1.21.

From the OligoGym collection
Also: reference of the scale not given here.
